Assay [1] is described as follows: Nuclear factor erythroid 2-related factor 2/antioxidant responsive element (Nrf2/ARE) small molecule agonists: qHTS cell viability counter screen in human keratinocytes (AID 1919968; active means well fitted curve in the direction sought with a large enough effect in the repeat runs; an effect the other way counts as inactive or inconclusive; further: nearly all actives have a fitted effect of over 55% in size). Put shortly:
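Seed 1,500 KeratinoSens cells per well, then incubate 5 h at 37 C/5% CO2. Add compounds in DMSO and incubate 23 h. Add CellTiter-Fluor, wait 1 h and read fluorescence.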

Assay [2] in a line: G protein-coupled receptor (GPCR) small molecule agonists, calcium flux assay: HEK293 wild type cell line counter screen (AID 1920065). The procedure, abridged:
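Counter-screen of the Tox21 10K library for non-specific calcium release: dye-loaded cells received compounds in DMSO and were monitored by kinetic fluorescence (480/540 nm, 3 min). Fifteen concentrations, run in triplicate.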

A short description of assay [3]: p53 small molecule agonists, cell-based qHTS assay with human liver microsomes (AID 1963577).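 Further: p53 response element beta-lactamase reporter cells with liver microsomes plus NADPH.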 The procedure, abridged: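 16 h, 37 C exposure of p53RE-bla cells to compounds with human liver microsomes and NADPH (0.5 mg/mL final each); detection via LiveBLAzer mixture, 2 h dark at room temperature.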
Assay [4] can be described thus: p53 small molecule agonists, cell-based qHTS assay with rat liver microsomes (AID 1963578). The procedure, abridged:
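With rat liver microsomes and NADPH present (0.5 mg/mL final each), p53RE-bla cells are treated with compound for 16 h at 37 C. LiveBLAzer detection mixture is then applied for 2 h at room temperature in the dark.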

Assay [5] in a line: p53 small molecule agonists, cell-based qHTS assay with human liver microsomes: qHTS cell viability counter screen (AID 1963579). Further: nearly all actives have a fitted effect of over 45% in size. Put shortly: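 In this multiplexed counter screen, the reporter plates were subsequently treated with CellTiter-Glo so that cell viability, reflected by luminescence, could be recorded for p53RE-bla cells dosed 16 h with compounds under microsomal activation (HLM and NADPH).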

Assay [6] in a line: p53 small molecule agonists, cell-based qHTS assay with rat liver microsomes: qHTS cell viability counter screen (AID 1963580). Further: nearly all actives have a fitted effect of over 45% in size. Put shortly: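 In HCT-116 cells carrying a p53 response element-bla reporter, compounds were metabolically activated in situ by rat liver microsomes with NADPH over 16 h. Cell ATP content then served as the cytotoxicity measure.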
A short description of assay [7]: p53 small molecule agonists, cell-based qHTS assay: qHTS cell viability counter screen (AID 1963581). Further: nearly all actives have a fitted effect of over 45% in size. The procedure, abridged:
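Cells: HCT-116 with p53 response element-driven beta-lactamase. Treatment: 16 h, 37 C, compounds in DMSO. Read: CellTiter-Glo luminescence after 30 min RT.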

Assay [8] can be described thus: p53 small molecule agonists, cell-based qHTS assay (AID 1963582; active means well fitted activation curve with a large enough effect in the signal ratio in the repeat runs, not every such curve was filed as active; the % refers to the signal ratio). Put shortly: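 Quantitative HTS in p53RE-bla cells: after a 5 h settling period, compounds delivered in DMSO were left on cells for 16 h at 37 C, and reporter induction was measured as fluorescence following 2 h substrate loading.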
Assay [9] addresses 5-hydroxytryptamine receptor 2A (Homo sapiens) (UniProt P28223). The experiment in a line: 5-hydroxytryptamine receptor 2A (HTR2A) small molecule antagonists, cell-based qHTS assay (AID 1963586). Further: nearly all actives have a fitted effect of over 45% in size. The procedure, abridged:
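Antagonist-mode intracellular calcium assay: DOI (4 nM) added after 5 min compound pre-incubation at room temperature to dye-loaded HTR2A-CHO cells. Fluorescence followed for 3 min, sampled every second.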

For assay [10] the target is unchanged. The experiment in a line: 5-hydroxytryptamine receptor 2A (HTR2A) small molecule agonists, cell-based qHTS assay (AID 1963587). Further: nearly all actives have a fitted effect of over 30% in size. The procedure, abridged: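 HTR2A-CHO cells, plated 18 h at 37 C/5% CO2, dye-loaded 1 h at 37 C; compounds in DMSO added by pin tool (agonist mode). Intracellular calcium flux read as kinetic fluorescence on FDSS over 2 min at 1 s intervals.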

Assay [11] deals with Muscarinic acetylcholine receptor M1 (Homo sapiens) (UniProt P11229). The experiment in a line: Cholinergic receptor muscarinic 1 (CHRM1) small molecule agonists, cell-based qHTS assay (AID 1963589). Further: nearly all actives have a fitted effect of over 35% in size. Put shortly: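 Agonist-mode qHTS in CHO cells stably carrying human muscarinic M1. Intracellular calcium is tracked by fluorescence every second after compound transfer; each compound runs at 15 concentrations in three independent runs.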
Chain of Muscarinic acetylcholine receptor M1 (Homo sapiens) (P11229 whole entry, looked up): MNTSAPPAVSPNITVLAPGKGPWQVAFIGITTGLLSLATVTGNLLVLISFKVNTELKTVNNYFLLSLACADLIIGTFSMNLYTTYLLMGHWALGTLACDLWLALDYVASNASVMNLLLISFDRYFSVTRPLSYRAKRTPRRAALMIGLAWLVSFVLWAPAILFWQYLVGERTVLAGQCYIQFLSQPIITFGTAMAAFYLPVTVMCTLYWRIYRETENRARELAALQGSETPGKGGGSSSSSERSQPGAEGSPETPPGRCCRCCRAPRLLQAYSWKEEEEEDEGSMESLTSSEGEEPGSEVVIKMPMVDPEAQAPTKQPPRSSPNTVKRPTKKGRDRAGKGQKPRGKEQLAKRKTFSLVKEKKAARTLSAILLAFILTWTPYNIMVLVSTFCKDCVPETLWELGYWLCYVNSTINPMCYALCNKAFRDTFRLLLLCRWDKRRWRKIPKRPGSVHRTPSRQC

The nature of assay [12]: cAMP Responsive Elements (CRE) small molecule agonists, cell-based qHTS assay (AID 1963590). Put shortly: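 Agonist mode qHTS in CRE-bla HEK 293T cells: compounds dosed from DMSO for 3 h at 37 C/5% CO2, followed by LiveBLAzer B/G FRET substrate for 2 h at room temperature.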
Assay [13] is described as follows: cAMP Responsive Elements (CRE) small molecule antagonists, cell-based qHTS assay (AID 1963591; active means well fitted inhibition curve with a large enough effect in the signal ratio in the repeat runs, not every such curve was filed as active; the % refers to the signal ratio). The procedure, abridged:
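Antagonist mode: test compounds are co-incubated with the adenylyl cyclase activator NKH477 (0.25 uM final) on CRE-bla HEK293T cells for 3 h at 37 °C, followed by LiveBLAzer substrate loading.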

The target of assay [14] is Beta-2 adrenergic receptor (Homo sapiens) (UniProt P07550). The experiment in a line: Adrenergic beta2 receptor (ADRB2) small molecule antagonists, cell-based qHTS assay (AID 1963592). Further: nearly all actives have a fitted effect of over 50% in size. Further: potency means the concentration at half of the fitted maximal effect. Put shortly: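 Cells (CHO, stable ADRB2 overexpression) incubated 18-20hr at 37C; compounds added from DMSO; agonist mix (1nM isoproterenol, 100uM IBMX, 25uM Ro-20-1724) added; 0.5hr RT; d2-cAMP and anti-cAMP-cryptate added; 1hr RT; 665/615 nm read.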
Chain of Beta-2 adrenergic receptor (Homo sapiens) (P07550 whole entry, looked up): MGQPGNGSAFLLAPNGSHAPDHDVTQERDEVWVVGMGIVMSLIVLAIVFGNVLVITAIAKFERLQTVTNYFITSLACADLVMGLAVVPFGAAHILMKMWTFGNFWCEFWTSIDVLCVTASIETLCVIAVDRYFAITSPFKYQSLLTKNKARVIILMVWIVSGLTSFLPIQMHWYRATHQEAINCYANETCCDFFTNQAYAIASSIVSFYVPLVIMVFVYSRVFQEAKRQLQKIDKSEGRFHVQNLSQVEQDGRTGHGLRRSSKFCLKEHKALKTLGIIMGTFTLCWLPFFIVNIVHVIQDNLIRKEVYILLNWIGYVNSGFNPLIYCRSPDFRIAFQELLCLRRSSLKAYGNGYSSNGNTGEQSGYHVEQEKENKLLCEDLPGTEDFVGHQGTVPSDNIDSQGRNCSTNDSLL

The target in assay [15] is D(2) dopamine receptor (Homo sapiens) (UniProt P14416). Nature of the assay: Dopamine D2 receptor (DRD2) small molecule agonists, cell-based qHTS assay (AID 1963594). Further: nearly all actives have a fitted effect of over 35% in size. Put shortly:
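HEK293 cells stably expressing DRD2 were cultured 24 h at 37 C, then given Ro20-1724 (0.1 mM final) and compounds for 10 min at room temperature. NKH477 (200nM) was then added for 30 min. cAMP was read by HTRF.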

Assay [16] shares this target. Nature of the assay: Dopamine D2 receptor (DRD2) small molecule antagonists, cell-based qHTS assay (AID 1963595; active means well fitted inhibition curve with a large enough effect in the signal ratio in the repeat runs, with a control signal flat; the % refers to the signal ratio). The procedure, abridged:
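HEK293 cells stably expressing DRD2 were preincubated with 0.1 mM Ro20-1724, then with compound for 10 min at room temperature. Cells were stimulated with 200 nM NKH477 plus 12 nM quinpirole for 30 min, and cAMP was read by HTRF.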

The target in assay [17] is Gonadotropin-releasing hormone receptor (Homo sapiens) (UniProt P30968). Nature of the assay: Human gonadotropin-releasing hormone receptor (GnRHR) small molecule agonists, calcium flux assay in GnRHR-HEK293 cells (AID 1920063). Further: nearly all actives have a fitted effect of over 35% in size. The procedure, abridged: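 Cells: HEK293 stably expressing human GnRHR. Steps: overnight (18 h) culture, 1 h calcium dye loading at 37 C, compound addition, kinetic fluorescence read at 480/540 nm. Each compound tested at 15 concentrations in triplicate.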
Chain of Gonadotropin-releasing hormone receptor (Homo sapiens) (P30968 whole entry, looked up): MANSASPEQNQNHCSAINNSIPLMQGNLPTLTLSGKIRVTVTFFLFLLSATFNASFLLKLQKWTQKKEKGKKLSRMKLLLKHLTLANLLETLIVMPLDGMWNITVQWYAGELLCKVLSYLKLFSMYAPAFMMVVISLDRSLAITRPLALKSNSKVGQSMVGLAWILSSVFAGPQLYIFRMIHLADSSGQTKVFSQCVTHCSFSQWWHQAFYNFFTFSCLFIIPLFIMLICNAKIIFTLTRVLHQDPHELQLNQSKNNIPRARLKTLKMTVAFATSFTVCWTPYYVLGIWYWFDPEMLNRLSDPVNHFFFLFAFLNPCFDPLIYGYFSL

The target of assay [18] is KiSS-1 receptor (Homo sapiens) (UniProt Q969F8). The experiment in a line: Human kisspeptin (KISS1R) small molecule agonists, calcium flux assay in KISS1R-HEK293 cells (AID 1920064; active means well fitted curve in the direction sought with a large enough effect in the repeat runs; an effect the other way counts as inactive or inconclusive). Put shortly: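 Cells plated and incubated 18 h; dye added, 1 h at 37 C; compounds in DMSO pinned in; signal read at 480/540 nm every second for 3 min. Each compound tested at 15 concentrations in triplicate.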
Chain of KiSS-1 receptor (Homo sapiens) (Q969F8 whole entry, looked up): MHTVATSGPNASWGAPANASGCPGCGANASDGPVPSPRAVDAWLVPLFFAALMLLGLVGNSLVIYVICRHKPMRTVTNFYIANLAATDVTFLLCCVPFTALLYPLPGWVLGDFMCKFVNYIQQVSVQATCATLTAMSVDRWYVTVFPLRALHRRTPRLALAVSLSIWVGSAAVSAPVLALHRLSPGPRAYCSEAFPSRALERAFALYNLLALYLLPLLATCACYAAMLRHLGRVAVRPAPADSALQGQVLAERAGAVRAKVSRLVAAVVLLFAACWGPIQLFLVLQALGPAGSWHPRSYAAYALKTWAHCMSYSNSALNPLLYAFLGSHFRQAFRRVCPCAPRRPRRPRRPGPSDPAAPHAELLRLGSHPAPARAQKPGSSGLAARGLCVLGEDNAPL

The target in assay [19] is Muscarinic acetylcholine receptor M1 (Homo sapiens) (UniProt P11229). The experiment in a line: Cholinergic receptor muscarinic 1 (CHRM1) small molecule antagonists, cell-based qHTS assay (AID 1963588). Further: nearly all actives have a fitted effect of over 40% in size. Further: potency means the concentration at half of the fitted maximal effect. Put shortly: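 CHRM1-CHO calcium-flux assay, antagonist mode. Cells were seeded 18 h, dye-loaded 1 h at 37 C and given compound for 5 min at RT, then acetylcholine was added at 50nM. FDSS fluorescence was read 3 min; 15 concentrations, three runs.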

Assay [20] deals with Beta-2 adrenergic receptor (Homo sapiens) (UniProt P07550). Nature of the assay: Adrenergic beta2 receptor (ADRB2) small molecule agonists, cell-based qHTS assay (AID 1963593).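 Further: CHO cells stably overexpressing human ADRB2.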 Put shortly: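 CHO cells stably over-expressing ADRB2 were plated overnight at 37C, then dosed with compounds plus a stimulation mix containing 100uM IBMX and 25uM Ro-20-1724 for 0.5hr at room temperature. cAMP was measured by HTRF competition, 1hr.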

Records with an inconclusive call do not appear. More than one record can exist for a structure, and the calls need not agree. Active and inactive are the calls of the source. Unless noted, the call rests on the fitted dose curve.

Chain of 5-hydroxytryptamine receptor 2A (Homo sapiens) (P28223 whole entry, looked up): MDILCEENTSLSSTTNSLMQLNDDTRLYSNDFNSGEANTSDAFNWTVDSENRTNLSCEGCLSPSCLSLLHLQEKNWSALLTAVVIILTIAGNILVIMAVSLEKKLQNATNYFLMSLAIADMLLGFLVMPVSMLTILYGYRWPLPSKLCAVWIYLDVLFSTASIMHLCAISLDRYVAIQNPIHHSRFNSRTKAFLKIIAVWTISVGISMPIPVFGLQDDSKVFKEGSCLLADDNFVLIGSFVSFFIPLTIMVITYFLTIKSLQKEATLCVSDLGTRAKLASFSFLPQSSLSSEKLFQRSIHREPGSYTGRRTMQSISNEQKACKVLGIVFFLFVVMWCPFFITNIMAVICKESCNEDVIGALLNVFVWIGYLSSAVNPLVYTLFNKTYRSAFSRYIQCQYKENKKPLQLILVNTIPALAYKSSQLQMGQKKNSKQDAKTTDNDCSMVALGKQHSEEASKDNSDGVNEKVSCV
Chain of D(2) dopamine receptor (Homo sapiens) (P14416 whole entry, looked up): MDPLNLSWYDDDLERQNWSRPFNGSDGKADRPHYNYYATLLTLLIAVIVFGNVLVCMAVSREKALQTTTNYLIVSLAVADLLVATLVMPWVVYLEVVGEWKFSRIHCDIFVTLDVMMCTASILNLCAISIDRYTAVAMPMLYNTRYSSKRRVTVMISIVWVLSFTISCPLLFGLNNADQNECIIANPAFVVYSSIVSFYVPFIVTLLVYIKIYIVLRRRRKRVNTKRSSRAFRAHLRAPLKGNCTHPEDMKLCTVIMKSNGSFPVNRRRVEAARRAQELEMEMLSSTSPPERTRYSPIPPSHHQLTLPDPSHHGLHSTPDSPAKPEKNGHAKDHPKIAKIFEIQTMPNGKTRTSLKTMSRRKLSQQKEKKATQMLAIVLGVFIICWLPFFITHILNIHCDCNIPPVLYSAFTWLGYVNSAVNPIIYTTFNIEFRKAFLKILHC

In the case of `COc1ccccc1NC(=O)CC(C)=O`, the Potency result in assay [1], in assay [2], in [3], in assay [4], in [5] and in assay [6] was “inactive” each time. Further, the Potency result in assay [7], in assay [8], in [9], in [10], in [11] and in assay [12] was “inactive” in each case. Further, the Potency result in assay [13], in [14], in assay [15] and in [16] was “inactive” each time.
For the molecule `CC(C)CC(C)(O)C#CC(C)(O)CC(C)C` (stereo not drawn), the Potency result in [1], in [17], in assay [18], in [2], in [3] and in assay [4] was “inactive” each time. Also, the Potency entry in assay [5], in assay [6], in [7], in assay [8], in assay [9] and in [10] was “inactive” in each case. For the same molecule, the Potency result in assay [19], in assay [11], in assay [12], in [13], in assay [20] and in assay [15] was “inactive” each time. Besides, in [14], the Potency was 59.9 µM (active) and inactive.
For `NC(=O)c1ccccc1N`, the Potency result in [1], in [17], in assay [18], in [2], in [3] and in assay [4] was “inactive” in each case. The Potency entry in [5], in [6], in [7], in [8], in assay [9] and in assay [10] was “inactive” throughout. For the same molecule, the Potency entry in assay [19], in [11], in assay [12], in assay [13], in assay [14] and in assay [20] was “inactive” in each case. The Potency entry in assay [15] and in assay [16] was “inactive” each time.
Turning to `CCCCCCCCCCCC[N+](C)(C)CCCS(=O)(=O)[O-]`, the Potency entry in assay [1], in assay [17], in assay [18], in assay [2], in assay [3] and in assay [4] was “inactive” throughout. Further, the Potency entry in assay [5], in [6], in assay [7], in assay [8], in [9] and in assay [10] was “inactive” throughout. Moreover, the Potency result in assay [11], in [12], in assay [13], in [14], in assay [20] and in [15] was “inactive” in each case. Moreover, the Potency entry in assay [16] was “inactive”. In addition, the Potency in assay [19] is 33.8 µM (active).
Consider `CCCC(C)CCC(C)=O` (stereo not drawn), for which the Potency result in assay [1], in [17], in assay [18], in assay [2], in assay [3] and in [4] was “inactive” in each case. Besides, the Potency entry in [5], in assay [6], in [7], in assay [8], in assay [9] and in assay [10] was “inactive” each time. For the same molecule, the Potency result in [19], in [11], in assay [12], in assay [13], in assay [14] and in [20] was “inactive” throughout. Also, the Potency entry in [15] and in [16] was “inactive” each time.
For the molecule `CN(C)CCCNCCCN`, the Potency result in assay [1], in [17], in assay [18], in assay [2], in assay [3] and in assay [4] was “inactive” in each case. The Potency entry in [5], in assay [6], in assay [7], in assay [8], in [9] and in assay [10] was “inactive” in each case. Further, the Potency entry in [19], in assay [11], in [12], in [13], in assay [14] and in assay [15] was “inactive” in each case. In addition, the Potency entry in assay [16] is “inactive”.
As to `CC(C)(C)c1ccc(S)cc1`, the Potency result in [1], in [17], in [18], in assay [2], in [3] and in [4] was “inactive” each time. Moreover, the Potency entry in assay [5], in [6], in assay [7], in assay [8], in assay [9] and in assay [10] was “inactive” in each case. For the same molecule, the Potency entry in [19], in [11], in assay [12], in assay [13], in [14] and in assay [15] was “inactive” in each case. Also, in assay [16], the Potency result was “inactive”.

Values taken from PubChem BioAssay (Tox21).
